Screening results: PubChem, National Center for Advancing Translational Sciences (NCATS)
BAZ2B block: qHTS Assay for Inhibitors of BAZ2B. Potency, µM (top dose mostly 114 µM), inactives show top-dose activity change, negative = inhibition, usual class: inhibitors. AlphaScreen BAZ2B-H3K14Ac peptide displacement. hit rate 4.4% among 360,000. Bromodomain adjacent to zinc finger domain protein 2B (Homo sapiens), Q9UIF8; further: on the % scale 0 is the no-effect control and ±100 the full control effect; nearly all actives have a fitted effect of over 60% in size
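BAZ2B (50 nM) with biotin-H3(5-23)K14Ac peptide (50 nM) in PBS pH 7.4, 0.01% Tween-20, preformed 30 min, then compound 30 min at room temperature; top concentration 110uM. AlphaScreen streptavidin donor/nickel chelate acceptor beads (10 ug/mL final), 20 min dark, signal read.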
G9a block: qHTS Assay for Inhibitors of Histone Lysine Methyltransferase G9a. Histone-lysine N-methyltransferase EHMT2 (Homo sapiens), Q96KQ7. G9a H3K9 monomethylation, AlphaScreen, 2 h. Potency, µM (highest dose often 102 µM), for inactives: at the highest dose activity, negative = inhibition, most hits filed as inhibitors. hit rate 8.8% among 350,000; further: on the % scale 0 is the no-effect control and ±100 the full control effect; nearly all actives have a fitted effect of over 75% in size
Target sequence (Q96KQ7 913-1193 limits assumed): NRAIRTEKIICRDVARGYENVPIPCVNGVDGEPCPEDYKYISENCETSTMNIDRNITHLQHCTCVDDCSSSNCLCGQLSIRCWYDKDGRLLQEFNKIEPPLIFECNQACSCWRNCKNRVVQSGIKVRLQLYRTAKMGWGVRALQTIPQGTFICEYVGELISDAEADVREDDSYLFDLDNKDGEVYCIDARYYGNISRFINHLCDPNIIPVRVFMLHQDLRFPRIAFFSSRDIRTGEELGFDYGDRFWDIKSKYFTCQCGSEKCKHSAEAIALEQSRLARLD
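Quantitative HTS format: methyltransferase activity on a biotin-tagged H3K9 peptide is measured by AlphaScreen, using a rabbit anti-monomethyl-H3K9 antibody with streptavidin donor and anti-IgG acceptor beads. Final levels are 20 nM enzyme, 500 nM peptide, 20 uM SAM; 2 h RT.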
PLK1 PBD inh: qHTS for Inhibitors of PLK1-PDB (polo-like kinase 1 - polo-box domain): Primary Screen; Plk1 PBD binding of FITC phosphopeptide, fluorescence polarization; hit rate 2.8% among 360,000; Serine/threonine-protein kinase PLK1 (Homo sapiens), P53350; Potency, µM, without a hit: max response, negative = inhibition, actives largely listed as inhibitors; AID 720504, 2013; further: series mostly up to about 57 µM; on the % scale 0 is the no-effect control and ±100 the full control effect; nearly all actives have a fitted effect of over 65% in size
Sfp PPTase inh: qHTS Assay for Inhibitors of Bacillus subtilis Sfp phosphopantetheinyl transferase (PPTase); 4'-phosphopantetheinyl transferase ffp (Bacillus subtilis), Q9F4F7; AID 1490, 2009; hit rate 3.5% among 310,000; Potency, µM, for the others: largest response in the series, negative = inhibition, usual class: inhibitors; Biochemical Sfp PPTase activity, qHTS;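 further: the enzyme is Sfp with the accession as filed and its product quenches rhodamine fluorescence; 0% = enzyme reaction without inhibitor and -100% = no enzyme wells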
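Sfp 15 nM + cpd, 15 min RT; start w/ rhodamine-CoA 5 uM, BHQ-2-YbbR 12.5 uM (final); 50 mM Hepes pH 7.6, 10 mM MgCl2, 0.01% NP-40, 0.01% BSA; read 525/598 nm at 0 and 30 min.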
JMJD2A Tudor: qHTS Assay for Inhibitors of JMJD2A-Tudor Domain. Lysine-specific demethylase 4A (Homo sapiens), O75164. AlphaScreen JMJD2A-Tudor / H3K4me3 peptide binding. Potency, µM (series often up to 114 µM), inactives show at the top dose activity change, negative = inhibition, most hits filed as inhibitors. hit rate 4.4% among 390,000; further: on the % scale 0 is the no-effect control and ±100 the full control effect; nearly all actives have a fitted effect of over 50% in size
HP1b binding inh: HTS for Inhibitors of HP1-beta Chromodomain Interactions with Methylated Histone Tails | AlphaScreen HP1-beta / biotin-H3K9me3 peptide binding | Potency, µM (top dose mostly 114 µM), for the others: at the highest dose activity change, negative = inhibition, hits mostly inhibitors | hit rate 0.56% among 390,000; further: nearly all actives have a fitted effect of over 70% in size
Target sequence (P83916 whole entry, looked up): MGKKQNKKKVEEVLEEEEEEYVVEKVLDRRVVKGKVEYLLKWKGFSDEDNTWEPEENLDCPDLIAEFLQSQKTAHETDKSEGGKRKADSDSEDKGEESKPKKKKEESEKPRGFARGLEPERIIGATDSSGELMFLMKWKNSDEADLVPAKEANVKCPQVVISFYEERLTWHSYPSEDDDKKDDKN
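AlphaScreen: HP1-beta (50 nM) preformed 30 min with biotin-H3(1-18)K9me3 peptide (50 nM) in PBS pH 7.4, 0.01% Tween-20. Compound added for 30 min at RT, then streptavidin donor/nickel chelate acceptor beads (10 ug/mL) for 30 min.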
Numbers without * were called inactive; u = inconclusive; x = no result shown; ! = a repeat was not active; [ ] = dose if it differs, or a comment. Only some compounds are listed: those with a hit (about 12% of all), similar ones and a draw of the others. The call rests on the fitted dose curve; in most records, active means well fitted curve in the direction sought with a large enough effect; inconclusive means small, poorly fitted or top-dose-only effect, or another doubt; inactive means no such curve, though single readings can be large; an effect the other way counts as inactive or inconclusive. Potency means the concentration at half of the fitted maximal effect.

SMILES	BAZ2B block	G9a block	PLK1 PBD inh	Sfp PPTase inh	JMJD2A Tudor	HP1b binding inh
O=C1c2cccnc2-c2ncccc21	1.6%	x	-2.4%	-2.7%	-5.5%	20.8%
O=C(O)c1ccccc1-c1ccc(/C=C2\SC(=O)N(c3ccccc3)C2=O)o1	u	7.08µM*	-12.5%	-14.9%	-15.0%	14.6%
CC1CCCC(C)N1CC(O)COC1CCC(C(C)(C)C)CC1 (stereo unspecified)	3.1%	x	-10.8%	-3.9%	-16.1%	26.9%
O=C(COC(=O)/C=C/c1ccccc1Cl)NC1CC1	x	x	-0.2%	x	x	x
CCN1CCN(c2ccc(S(=O)(=O)N3CCOCC3)cc2NC(=O)/C=C/c2ccc(OC)cc2OC)CC1	-38.3%	39.8µM*	0.4%	x	-29.0%	-3.4%
CCCCOc1ccc(C(=O)N/C(=C/C=C/c2ccccc2)C(=O)O)cc1	u	50.1µM*	-25.0%	-10.8%	-23.6%	20.0%
COc1cccc(/C=C/C(=C2\C(=O)N(c3ccccc3)N=C2C)c2ccc(Br)cc2)c1OC	x	x	u	x	u	39.8µM*
O=C(C1CCCN1S(=O)(=O)c1ccc(Cl)cc1)N1CCCCC1 (stereo unspecified)	-4.4%	36.8%	6.1%	4.6%	-2.9%	28.3%
CCN(C(=O)Cn1c(=O)n(Cc2ccccc2)c(=O)c2c1c1cc(OC)ccc1n2C)c1ccccc1	-10.2%	u	x	x	-5.9%	16.8%
C#CC(c1ccccc1)(c1ccccc1)n1ccnc1	x	x	1.8%	x	x	x
O=C(N=C1SCC(=O)N1c1ccccc1)c1ccco1	5.6%	-2.4%[59 µM]	-1.2%	9.4%	-9.0%	42.3%
Cc1ccc(C(=O)c2sc(Nc3ccc(F)cc3)nc2N)c(C)c1	39.8µM*	u	x	x	79.4µM*	u
CCOc1ccc(C2/C(=C(\O)c3ccc4c(c3)OCCO4)C(=O)C(=O)N2CCN2CCOCC2)cc1OCC (stereo unspecified)	-25.4%	u	-10.7%	24.9%	-10.1%	43.1%
CCOc1cc2[nH]c(=S)n(Cc3ccc(C(=O)O)cc3)c(=O)c2cc1OCC	-11.2%	17.8µM*	-7.5%	-23.1%	u	-1.4%
Clc1ccccc1N1CCN(Cc2ccc(Br)o2)CC1	x	x	2.0%	x	25.1µM*	-11.4%
Cc1ccc(OCC(=O)N(Cc2ccc(C)o2)C2CCS(=O)(=O)C2)cc1 (stereo unspecified)	-13.1%[57.1 µM]	-5.3%	26.7µM*	-4.7%	u	6.9%
COc1ccc(-c2[nH]nc3nc(-c4cc(Br)ccc4OC)cc(C(=O)O)c23)cc1	-27.8%	-7.0%[59 µM]	x	x	-17.4%	28.8%
COc1cc(C2NC(=O)N(C)C3=C2C(=O)CCC3)cc(OC)c1OC (stereo unspecified)	8.5%	-8.8%	-7.8%	5.6%	-11.7%	24.9%
Cc1sc2nc(NCCO)[nH]c(=O)c2c1C	7.8%	4.2%	-10.0%	-4.0%	-11.7%	9.9%
Cc1cc(C(=O)Nc2sc3c(c2C#N)CCCC3)no1	9.9%	7.08µM*	26.7µM*	20µM*	-19.2%	-18.3%
O=S(=O)(Nc1ccc(S(=O)(=O)N2CCCCCC2)cc1)c1cccs1	3.5%	7.0%[12.7 µM]	-4.8%	10.5%	-5.0%	13.9%
COC(=O)c1ccccc1S(=O)(=O)Nc1ccc2cn[nH]c2c1	-2.9%	44.7µM*	-6.9%	-1.7%	-0.3%	49.4%
O=C(O)CN1C(=O)/C(=C\c2cccc(OCc3ccc(Cl)cc3)c2)SC1=S	44.7µM*	39.8µM*	21.2µM*	u	u	-11.0%
